{"source": "paper PMC6925144", "about": "“A prospective compound screening contest identified broader inhibitors for Sirtuin 1” (Scientific Reports, 2019)", "data": [{"target": "NAD-dependent deacetylase Sirtuin 1 (human, UniProt Q96EB6)", "sequence (Q96EB6 2-747 limits assumed)": "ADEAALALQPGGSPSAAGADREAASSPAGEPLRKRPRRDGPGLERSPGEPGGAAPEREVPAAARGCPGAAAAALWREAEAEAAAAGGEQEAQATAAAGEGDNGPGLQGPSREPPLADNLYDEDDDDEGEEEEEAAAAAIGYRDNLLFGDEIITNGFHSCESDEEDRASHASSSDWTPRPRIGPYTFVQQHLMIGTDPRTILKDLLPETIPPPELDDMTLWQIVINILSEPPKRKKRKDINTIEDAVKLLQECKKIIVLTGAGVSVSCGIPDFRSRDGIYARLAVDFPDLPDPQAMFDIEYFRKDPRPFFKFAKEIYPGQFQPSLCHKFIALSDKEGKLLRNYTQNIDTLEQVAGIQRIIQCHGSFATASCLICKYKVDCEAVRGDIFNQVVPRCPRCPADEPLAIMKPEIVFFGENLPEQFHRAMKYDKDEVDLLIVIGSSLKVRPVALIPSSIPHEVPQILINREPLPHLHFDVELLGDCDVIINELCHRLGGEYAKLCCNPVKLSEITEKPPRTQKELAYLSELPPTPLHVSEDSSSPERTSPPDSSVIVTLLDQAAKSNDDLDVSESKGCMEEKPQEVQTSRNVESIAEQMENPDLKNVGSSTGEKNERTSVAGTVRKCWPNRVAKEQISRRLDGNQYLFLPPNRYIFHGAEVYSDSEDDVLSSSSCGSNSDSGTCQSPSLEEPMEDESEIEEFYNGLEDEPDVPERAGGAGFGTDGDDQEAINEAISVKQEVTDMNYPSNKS", "assay": "primary screen, percent inhibition; higher = more effect of the substance", "set-up": "mean of n = 4", "conditions": "10 µM", "procedure": "Note that the inhibitory assay was conducted with NAD+.", "units": {"TSA(without NAD+) / Inhibitory assay (Promega kit) / Mean (%)": "%", "TSA(with NAD+) / Inhibitory assay (Promega kit) / Mean (%)": "%"}, "values": [{"smiles": "O=C(CCc1c[nH]c2ccccc12)Nc1nnc(-c2ccccc2)o1", "TSA(without NAD+) / Inhibitory assay (Promega kit) / Mean (%)": 10.8}, {"smiles": "COc1ccc(N(C)S(=O)(=O)c2cccc(C(=O)Nc3ccc(Br)c(C(F)(F)F)c3)c2)cc1", "TSA(without NAD+) / Inhibitory assay (Promega kit) / Mean (%)": 5.07}, {"smiles": "Cc1ccc(N(C)S(=O)(=O)c2cccc(C(=O)Nc3ccc4c(c3)C(=O)N(C)C4=O)c2)cc1", "TSA(with NAD+) / Inhibitory assay (Promega kit) / Mean (%)": 25}, {"smiles": "c1ccc(-c2[nH]c3c(ccc4ccccc43)c2-c2ccccc2)cc1", "TSA(without NAD+) / Inhibitory assay (Promega kit) / Mean (%)": -0.157}, {"smiles": "NC(=O)c1cccc(NC(=O)c2cc3c(s2)-c2ccccc2CC3)c1", "TSA(without NAD+) / Inhibitory assay (Promega kit) / Mean (%)": 4.33}, {"smiles": "O=C1/C(=C\\c2cc(Br)cc(Br)c2O)CC/C1=C\\c1cc(Br)cc(Br)c1O", "TSA(without NAD+) / Inhibitory assay (Promega kit) / Mean (%)": 44.3}, {"smiles": "Cc1ccc(C(C)(C)C)cc1S(=O)(=O)Nc1cccc(C(=O)NNC(=O)c2cccc(S(=O)(=O)Nc3cccc(C(F)(F)F)c3)c2)c1", "TSA(without NAD+) / Inhibitory assay (Promega kit) / Mean (%)": -8.09}, {"smiles": "O=C(COc1ccccc1C(=O)Nc1ccc(S(=O)(=O)Nc2nccs2)cc1)Nc1cccc(C(F)(F)F)c1", "TSA(without NAD+) / Inhibitory assay (Promega kit) / Mean (%)": 10.1}]}]}
